The source of these data is PubChem BioAssay (NCI).

This is part of a sample that, as a whole, favours compounds with a hit. Of some 83,000 tested, about 20% had one in any assay.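 48-hour exposure, single concentration, 96-well plates; percent growth endpoint where 0 means no net growth. Active: below 10.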 Active and inactive are the calls of the source.

This assay relates to SR leukemia. Put plainly: NCI-60 one-dose screen, 48 h (100 = growth as untreated, 0 = no growth, -100 = all killed). Particulars: 10 µM unless noted. The protocol: Growth inhibition of the SR human tumor cell line is measured as a screen for anti-cancer activity. Cells are grown in 96 well plates and exposed to the test compound for 48 hours. Compounds are tested at a single concentration, which is 10^-5 M for most compounds. The reported endpoint is percent growth (GI% or GIPRCNT), where numbers from 0 - 100% represent growth inhibition, and numbers from -100% - 0 represent cell death. For example, a value of 40 represents 60% growth inhibition. A value of 0 means no net growth occurred over the course of the experiment. A value of -40 indicates 40% of cells at the beginning of the experiment died by the end of the experiment. A value of -100 means all cells are dead at the end of the experiment.
NCI-60 Human Tumor Cell Lines Screen was performed using the standard one-dose NCI protocol, which is described in more detail at https://dtp.cancer.gov/discovery_development/nci-60/default.htm.
Compounds with GIPRCNT values below 10 were considered active. Activity score was based on GIPRCNT using the following formula: […]
Score is 0 for GIPRCNT values of 100 or above, 50 for GIPRCNT values of 0, and 100 for GIPRCNT values of -100.
Consider `O=C(CCCCN1CCOCC1)Nc1ccc(Cn2nnc3c2C(=O)c2nnn(Cc4ccc(NC(=O)CCCCN5CCOCC5)cc4)c2C3=O)cc1`, for which the growth is -22.2% (active). In the case of `CC1=C(C)C(=O)OC([C@](C)(O)[C@]2(O)CC[C@@]3(O)[C@@H]4C[C@H]5O[C@]56CC=CC(=O)[C@]6(C)[C@H]4CC[C@]23COC(=O)c2ccc(C)o2)C1` (stereo not given in full), the growth is 2.88% (active).

For `COc1ccccc1-c1ccc2c(N)c(C(=O)c3ccc4c(c3)OCO4)sc2n1`, the growth is 9.21% (active). For the compound `CCN(CC)c1ccc(/C=C/C2=[N+](C)c3ccccc3C2(C)C)cc1`, the growth is 28.1% (inactive).

For the compound `CCCCCn1cnc2c(=S)nc[nH]c21`, the growth was 112% (inactive). As to `Cn1c2ccccc2c2c3[nH]c(=O)[nH]c(=O)c3c3c4ccccc4n(C)c3c21`, the growth was 13.7% (inactive). To `COc1cc2c(c(OC)c1OC)-c1ccc(N=NC(N)=S)c(=O)cc1[C@@H](NC(C)=O)CC2` belongs 15% (inactive); to `CC(=O)CC(C)(C)c1ccc(Cl)cc1`, 101% (inactive); to `Brc1cccc(-c2nc(-c3ccc4c(c3)OCCO4)co2)c1`, 37.7% [25 µM] (inactive). On to `COc1cc(OC)c(/C=C/S(=O)(=O)Cc2ccc(OC)c(N)n2)c(OC)c1`, for which the growth was 0.349% (active). As for `COC1=CC(=O)C(OC)=C(OC)C1=O`, the growth is 36.5% (inactive). On to `CCCCCCCCCCNC(=O)CCl`, for which the growth was 51.4% (inactive). For `COc1ccc(-c2nn(-c3ccccc3)cc2/C=C/C(=O)OCc2cn(-c3ccc(F)c(Cl)c3)nn2)cc1`, the growth is 88.3% (inactive). Consider `C=C(CN1CCN(c2cccc(C(F)(F)F)n2)CC1)c1ccc(C(=O)Nc2ccccc2N)cc1`, for which the growth was -20.9% (active).

In the case of `NS(=O)(=O)N(c1cc(C(F)(F)F)cc(C(F)(F)F)c1)C1CCN(Cc2ccc(F)cc2)CC1`, the growth is -35.1% (active). On to `COc1cc(C2CC(=O)Nc3c2c(C)nn3-c2nc3ccccc3[nH]2)cc(OC)c1OC` (stereo not given), for which the growth is 83.8% (inactive). For `O=C1c2c[n+](Cc3ccccc3)ccc2-c2nc3ccccc3c3ccnc1c23`, the growth is -8.84% (active).

On to `O=[N+]([O-])c1cccc(-c2nc3sccn3c2-c2ccnc(NCCCNS(=O)(=O)c3cccc(F)c3)n2)c1`, for which the growth is 13.2% (inactive). To `CC1=CC(=O)CC(C)(C)[C@@]1(O)/C=C/[C@@H](C)O` belongs 111% (inactive); to `CC(=O)OCC1OC(OC2=C(CC=C(Cl)Cl)C(=O)c3ccccc3C2=O)C(OC(C)=O)C(OC(C)=O)C1OC(C)=O` (stereo not given), -3.56% (active). With `CCCCCCCCCCCCCCCCCCNC(=O)[C@H]1CSC(c2ccc(OC)c(F)c2)N1` (stereo not given in full), the growth was -30.9% (active). Regarding `Cc1ccc(-c2nc(/C=N/Nc3cc(C)nc4ccc(Br)cc34)c(C)o2)cc1`, the growth is 2.27% (active).

For `CCCCCCCCCCCCS(=O)CC(C)O` (stereo not given), the growth was 110% (inactive). As for `CCCCCCCCCCCCCCCCNCCC[C@@H](C)[C@H]1CC[C@H]2[C@@H]3[C@H](OCCCN)C[C@@H]4C[C@H](OCCCN)CC[C@]4(C)[C@H]3C[C@H](OCCCN)[C@]12C`, the growth is 2.63% (active). As for `COc1ccccc1N1CCN(CCn2c(=O)c3c(c4ccccc4n3C)n(C)c2=O)CC1`, the growth was 78% (inactive). As to `CN(C)c1ccc(/C=C\C2=[N+](C)c3ccccc3C2(C)C)cc1`, the growth is 25% (inactive). Then `O=c1c2c3c(sc2n2c(CCl)nnc2n1Cc1ccccc1)CCCC3`, with -33.9% (active). With `c1ccc2sc(SCCCn3ccnc3)nc2c1`, the growth was 87.9% (inactive). For the compound `C(=N\Nc1ccccn1)/c1ccccn1`, the growth is 15.8% (inactive). Take `CC/C=C\C[C@H](O)C/C=C1/C(=O)C=C[C@@H]1C/C=C\CCCC(=O)OC(C)C`: the growth was -27% (active). In the case of `Cc1ccc(-c2nc(/C=N/Nc3cc(C)nc4ccc(Cl)cc34)c(C)o2)cc1`, the growth was 0.444% (active).

With `Cc1ccc2c(c1)O/C(=C\c1cccc(OCC(=O)c3ccccc3)c1)C2=O`, the growth was 44.9% (inactive). `COc1ccc(/C=C2\N=C3Sc4cc(Cl)ccc4C(=O)N3C2=O)cc1`: the growth was 88.4% (inactive). As to `CC/C(=C(\c1ccc(O)cc1)c1ccc(OCCN(C)CCN(C)C(=O)CCCCC(=O)c2c(C)[nH]c(/C=C3\N=C(c4ccc[nH]4)C=C3OC)c2C)cc1)c1ccccc1`, the growth is 9.77% (active). As for `COc1cc(-c2c3sc(=O)[nH]c3nc3c2c(=O)[nH]n3C(C)C)cc2c1OCO2`, the growth was 81.5% (inactive). To `CCN(CC)CC#CCOC(=O)[C@]1(C)CCC[C@@]2(C)[C@H]1CC(C=O)=C1C=C(C(C)C)CC[C@@H]12` belongs 20.1% (inactive); to `CCN(CC)CCCC(C)Nc1ccnc2c(OC)cccc12` (stereo not given), 97.3% (inactive); to `O=C(CN1CCN(c2cc3c(cc2F)c(=O)c(C(=O)N/N=C/c2ccccc2)cn3C2CC2)CC1)N/N=C\c1ccccc1`, 61% (inactive).

In the case of `CCN(CC)CCCNc1cccc2c(SCc3ccccc3)ccnc12`, the growth is -27.9% (active). Then `CCN(CC)CCCC(C)N/C(=C1\C(=O)NC(=O)\C1=C(/NC(C)CCCN(CC)CC)c1cccc(OC)c1)c1cccc(OC)c1` (stereo not given), with -25.1% (active).
